# Assay results taken from PubChem BioAssay (EPA / NIEHS).
# Records with an inconclusive call do not appear. Some compounds were tested as several samples or in several runs, with calls that do not always agree. Activity calls are given as the source filed them. The calls were made as follows, unless noted: active = hit-call score of the fitted dose curve at least 0.9, where 1 is the maximum; inactive = score below 0.9.
# Assays:
# [1] = read-out: Tumor necrosis factor (Homo sapiens) (UniProt P01375); assay: BSK_BT_xTNFa: BioMAP Diversity Plus: BT Assay for Tumor necrosis factor alpha (TNF-alpha) Biomarker Activity (AID 2284230); settings: primary human B cells with PBMC
# Outline: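 B cells with PBMC in co-culture, dosed and sampled at 24 h; secreted TNF-alpha measured by Luminex xMAP bead assay. Activity fitted in the gain direction against DMSO as negative control and baseline.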
# [2] = read-out: Vascular cell adhesion molecule 1 (VCAM1), VCAM1 (gene 7412); assay: BSK_MyoF_VCAM1: BioMAP Diversity Plus: MyoF Assay for Vascular cell adhesion molecule 1 (VCAM1) Biomarker Activity (AID 2284231); settings: primary human lung fibroblasts
# Outline: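 VCAM-1 levels, lung fibroblasts, ELISA, 24 h exposure, increase scored relative to DMSO.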
# [3] = read-out: Collagen I, COL1A1 (gene 1277); assay: BSK_MyoF_CollagenI: BioMAP Diversity Plus: MyoF Assay for Collagen I Biomarker Activity (AID 2284238); settings: primary human lung fibroblasts
# Outline: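 Measured by ELISA: Collagen I from human lung fibroblasts 24 h after compound addition, analysed for signal gain with DMSO as baseline; overt toxicity read from SRB staining of parallel cultures at the same time.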
# [4] = read-out: Collagen III, COL3A1 (gene 1281); assay: BSK_MyoF_CollagenIII: BioMAP Diversity Plus: MyoF Assay for Collagen III Biomarker Activity (AID 2284239); settings: primary human lung fibroblasts
# Outline: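 Multiplexed cell assay in lung fibroblasts, harvested at 24 h post-dose. Collagen III detected by ELISA, with positive-direction fitting relative to DMSO vehicle.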
# [5] = CCTE_Mundy_HCI_Cortical_NOG_BPCount: CCTE's Neurite Outgrowth Assay in rat cortical cells for Branch Point Count, Mundy Lab (AID 2284237)
# Outline: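 Measured 50.33 h after dosing, this morphology endpoint uses rat primary cortical cultures labelled for betaIII-tubulin. Branch points are quantified by high-content imaging, with DMSO as negative control and baseline.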
# [6] = UKN4_HCS_LUHMES_cell_viability: Viability Assessment in the University of Konstanz (UKN) Leist Lab Neurite Outgrowth Assay in human LUHMES cells (UKN4) (AID 2284232)
# Outline: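 Measured in replated, 2-day-differentiated LUHMES cells treated 24 h; stained 30 min with H-33342 and calcein-AM before high-content imaging.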
# [7] = UKN2_HCS_IMR90_cell_viability: Viability Assessment in the University of Konstanz (UKN) Leist Lab Neural Crest Cell Migration Assay in human induced IMR90 Pluripotent Stem Cells (UKN2) (AID 2284233);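 also: viability of neural crest cells differentiated from IMR90 iPSC measured by calcein-AM fluorescence imaging; cells exposed to compound for 24 h after a 24 h migration phase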
# Outline: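 cMINC format, iPSC-derived neural crest (IMR90); 24 h migration (EGF/FGF, N2-S), then 24 h toxicant. Calcein-AM/H-33342 stain 30 min; fluorescence intensity by HCS; DMSO-normalised, bidirectional fitting.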
# [8] = CCTE_Mundy_HCI_Cortical_NOG_NeuronCount: CCTE's Neurite Outgrowth Assay in rat cortical cells for Neuron Count, Mundy Lab (AID 2284236; active = hit-call score of the fitted dose curve at least 0.9, where 1 is the maximum;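 also: neurons counted by imaging betaIII-tubulin and Hoechst stained cortical cells; cells exposed to compound for about 48 hours before fixation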)
# Outline: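 Read-out: neuron number by high-content imaging of betaIII-tubulin (Alexa Fluor-488) and Hoechst-labelled rat primary cortical cells.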
# [9] = TAMU_HCS_1.5hr_SingleDonor1434_Cytotoxicity: Cytotoxicity Assessment using High-content Screening (HCS) Fluorescent Imaging for the Texas A&M University (TAMU) 1.5-hr Human Induced Pluripotent Stem Cell (iPSC)-derived Cardiotoxicity Assay (AID 2284234; active = hit-call score of the fitted dose curve at least 0.9, where 1 is the maximum)
# Outline: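 Nuclear counts from Hoechst 33342 imaging define cytotoxicity here, with EC10 (10% cell-count loss relative to DMSO) as point of departure. iPSC cardiomyocytes received 0.2-100 uM test chemical in 0.5% DMSO for 1.5 h at 37 C.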
# [10] = TAMU_PeakParms_SingleDonor1434_QT: Texas A&M University (TAMU) 1.5-hr Human Induced Pluripotent Stem Cell (iPSC)-derived Cardiomyocytes Calcium (Ca+2) Flux Assay for Cardiotoxicity: QT (decay-rise ratio) (AID 2284235; active = hit-call score of the fitted dose curve at least 0.9, where 1 is the maximum)
# Outline: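 Decay/rise ratio of calcium-flux fluorescence scored after 90 min exposure (37C) of donor 1434 iPSC cardiomyocytes to 0.2–100 uM (0.5% DMSO). Beat-cessation and severe-notch points removed; POD is EC05, a 5% rise over DMSO.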
# Chain of Tumor necrosis factor (Homo sapiens) (P01375 whole entry, looked up): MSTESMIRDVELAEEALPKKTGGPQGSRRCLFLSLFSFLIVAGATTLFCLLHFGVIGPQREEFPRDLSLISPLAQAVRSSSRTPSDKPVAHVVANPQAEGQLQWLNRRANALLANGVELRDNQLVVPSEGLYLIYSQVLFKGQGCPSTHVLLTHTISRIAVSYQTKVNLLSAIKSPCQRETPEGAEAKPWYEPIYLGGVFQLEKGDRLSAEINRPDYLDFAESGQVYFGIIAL
smiles,measurement,setting,value
CCOc1nc(F)cc2nc(S(=O)(=O)Nc3c(Cl)cccc3C(=O)OC)nn12,outcome,[1],inactive
same,outcome,[2],inactive
same,outcome,[3],inactive
same,outcome,[4],inactive
CCCCNc1ccc(NCCCC)c2c1C(=O)c1ccccc1C2=O,outcome,[1],inactive
same,outcome,[2],inactive
same,outcome,[3],inactive
same,outcome,[4],inactive
O=c1c2ccccc2oc2ccccc12,outcome,[1],inactive
same,outcome,[2],inactive
same,outcome,[3],inactive
same,outcome,[4],inactive
CCCCC(CC)COC(=O)c1ccccc1O (stereo not drawn),outcome,[1],inactive
same,outcome,[2],inactive
same,AC50,[3],14.5 µM (active)
same,outcome,[4],inactive
C=CC=CC=CCCCCC,outcome,[1],inactive
same,outcome,[2],inactive
same,outcome,[3],inactive
same,outcome,[4],inactive
CC(C)(c1cc(Br)c(OCCO)c(Br)c1)c1cc(Br)c(OCCO)c(Br)c1,AC50,[1],30.2 µM (active)
same,AC50,[2],7.89 µM (active)
same,AC50,[3],6.65 µM (active)
same,AC50,[4],7.69 µM (active)
CCCCCCCCc1ccc(Nc2ccc(CCCCCCCC)cc2)cc1,outcome,[1],inactive
same,outcome,[2],inactive
same,outcome,[3],inactive
same,outcome,[4],inactive
CC1OC1C1CCC2(C)OC2C1 (stereo not drawn),outcome,[1],inactive
same,outcome,[2],inactive
same,outcome,[3],inactive
same,outcome,[4],inactive
O=Nc1ccc(O)cc1,outcome,[1],inactive
same,outcome,[2],inactive
same,outcome,[3],inactive
same,outcome,[4],inactive
S=C(NC1CCCCC1)NC1CCCCC1,outcome,[1],inactive
same,outcome,[2],inactive
same,outcome,[3],inactive
same,outcome,[4],inactive
N[C@H]1C(O)O[C@H](CO)[C@H](O)[C@@H]1O (stereo partly drawn),outcome,[5],inactive
Nc1ncn([C@@H]2O[C@H](CO)[C@@H](O)[C@H]2O)c(=O)n1,AC50,[6],16.5 µM (active)
same,AC50,[7],6.91 µM (active)
same,outcome,[7],inactive
same,outcome,[8],inactive
same,outcome,[5],inactive
CC(C)C(=O)C(C)C,outcome,[1],inactive
same,outcome,[2],inactive
same,outcome,[3],inactive
same,outcome,[4],inactive
CC1(C)S[C@@H]2[C@H](NC(=O)COc3ccccc3)C(=O)N2[C@H]1C(=O)O,outcome,[8],inactive
same,outcome,[5],inactive
c1ccc2c(c1)ccc1cc3c(ccc4ccccc43)cc12,outcome,[1],inactive
same,outcome,[2],inactive
same,outcome,[9],inactive
same,outcome,[3],inactive
same,outcome,[4],inactive
c1ccc2c(c1)ccc1ncccc12,outcome,[1],inactive
same,outcome,[2],inactive
same,outcome,[3],inactive
same,outcome,[4],inactive
C=CC(=O)OCC(Br)CBr (stereo not drawn),AC50,[1],28.1 µM (active)
same,AC50,[2],20 µM (active)
same,AC50,[3],20 µM (active)
same,AC50,[4],32.7 µM (active)
C=CCOc1c(Br)cc(Br)cc1Br,outcome,[1],inactive
same,AC50,[2],23.7 µM (active)
same,AC50,[3],20 µM (active)
same,AC50,[4],26.2 µM (active)
O=C(O)CCCC[C@@H]1SC[C@@H]2NC(=O)N[C@@H]21,outcome,[10],inactive
COCc1c(C(C)C)nc(C(C)C)c(/C=C/[C@@H](O)C[C@@H](O)CC(=O)O)c1-c1ccc(F)cc1,AC50,[1],0.512 µM (active)
same,AC50,[2],0.0229 µM (active)
same,AC50,[3],9.2 µM (active)
same,AC50,[4],0.867 µM (active)
c1ccc(-c2ccccn2)nc1,outcome,[1],inactive
same,outcome,[2],inactive
same,outcome,[3],inactive
same,outcome,[4],inactive
CCCCCCCCCCCCCCCC[N+](C)(C)CC,AC50,[1],12 µM (active)
same,AC50,[2],1.71 µM (active)
same,AC50,[3],0.64 µM (active)
same,AC50,[4],0.967 µM (active)
N#[N+]c1ccc2c(S(=O)(=O)[O-])cccc2c1O,outcome,[1],inactive
same,outcome,[2],inactive
same,outcome,[3],inactive
same,outcome,[4],inactive
CCO[Si](CCCN=C=O)(OCC)OCC,outcome,[1],inactive
same,outcome,[2],inactive
same,outcome,[3],inactive
same,outcome,[4],inactive
O=C(Nc1ccccc1SSc1ccccc1NC(=O)c1ccccc1)c1ccccc1,AC50,[1],11.7 µM (active)
same,outcome,[2],inactive
same,outcome,[3],inactive
same,outcome,[4],inactive
C#CC1(O)CC[C@H]2[C@@H]3CCC4=CCCC[C@@H]4[C@H]3CC[C@@]21C (stereo partly drawn),AC50,[1],34.2 µM (active)
same,AC50,[2],33.1 µM (active)
same,AC50,[3],22.4 µM (active)
same,AC50,[4],31.8 µM (active)
CCCCC/C=C\C/C=C\CCCCCCCC(=O)OC,AC50,[1],30 µM (active)
same,outcome,[2],inactive
same,AC50,[3],27.1 µM (active)
same,AC50,[4],20 µM (active)
COc1ccc2nc(N)sc2c1,outcome,[1],inactive
same,outcome,[2],inactive
same,outcome,[3],inactive
same,outcome,[4],inactive
C=CCOCC(O)CCl (stereo not drawn),outcome,[1],inactive
same,outcome,[2],inactive
same,outcome,[3],inactive
same,outcome,[4],inactive
O=C(Cl)c1cc(C(=O)Cl)cc(C(=O)Cl)c1,AC50,[1],31.9 µM (active)
same,AC50,[2],35.3 µM (active)
same,AC50,[3],30.7 µM (active)
same,AC50,[4],33.2 µM (active)
C/C=C\C/C=C/CCCCCCCCOC(C)=O,AC50,[1],20 µM (active)
same,outcome,[2],inactive
same,outcome,[3],inactive
same,outcome,[4],inactive
